# Compound activity: PubChem BioAssay, The Scripps Research Institute Molecular Screening Center
# Rows were chosen to be rich in hits. Some 3.5% of all compounds tested hit in one or more screens of this group.
# GPR151 activ: activators of human GPR151; PathHunter beta-arrestin GPR151 cells, luminescence; actives 1% (n = 650,000); activation, % at 11.2 µM; AID 1508602; Q8TDV0; in the data active means activation above about 4.9%
# Target sequence (Q8TDV0 whole entry, looked up): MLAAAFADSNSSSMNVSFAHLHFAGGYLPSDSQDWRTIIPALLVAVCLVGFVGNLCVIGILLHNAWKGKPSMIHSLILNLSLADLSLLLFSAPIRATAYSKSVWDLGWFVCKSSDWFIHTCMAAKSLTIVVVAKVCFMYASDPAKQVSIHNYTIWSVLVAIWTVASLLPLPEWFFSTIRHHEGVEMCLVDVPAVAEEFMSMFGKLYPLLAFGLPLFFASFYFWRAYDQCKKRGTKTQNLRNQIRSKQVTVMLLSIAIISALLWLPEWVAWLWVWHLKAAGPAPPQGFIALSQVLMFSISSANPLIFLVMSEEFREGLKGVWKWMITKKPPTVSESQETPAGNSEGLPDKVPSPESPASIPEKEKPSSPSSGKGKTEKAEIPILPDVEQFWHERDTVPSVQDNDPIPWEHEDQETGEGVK
# FBW7 activator: activators of human E3 ligase FBW7. Q969H0. AlphaScreen FBW7–phospho-cyclin E peptide binding, activator screen. normalized activity (activation), % at 26.1 µM. actives 0.13% (n = 650,000). AID 1259310; in the data active means normalized activity above about 1.9%;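 further: purified mutant Fbw7 with reduced substrate affinity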
# TEAD-YAP block: TEAD-YAP interaction inhibition. inhibition, % at 9.12 µM. actives 1.4% (n = 640,000). HEK-TIYL cells, TEAD-Gal4/YAP UAS-luciferase luminescence; in the data active means inhibition above about 32%
# MITF inh: blocks human microphthalmia-associated transcription factor; AID 1259374; actives 0.91% (n = 650,000); O75030; inhibition, % at 2.6 µM; AlphaScreen MITF homodimerization, bead proximity signal; in the data active means inhibition above about 50%
# GPR151 conf act: confirmation of human GPR151 activators. shares compounds with GPR151 activ. GPR151 PathHunter beta-arrestin cells, luminescence, 90 min; % of EA-reagent control over plate median. activation, % at 11.2 µM. 6,700 tested, under 10 active. AID 1508609;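 active means mean percent activation across replicates above the confirmation screen cutoff of 4.91%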
# GPR119 counter: counter-screen for GPR151 activators: effect on human GPR119; shares compounds with GPR151 activ; GPR119 PathHunter beta-arrestin cells, luminescence, 90 min; 0 = compound-well median, 100 = enzyme-acceptor control; activation, % at 11.2 µM; actives 0.3% (n = 6,700); AID 1508611;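 active means mean percent activation in the counterscreen above 29.09%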;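 further: counterscreen on off-target GPR119 to flag nonselective hits from the GPR151 activator screen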
# Hits are given with their value; 0 = inactive; - = no result given; ! = a repeat was not active.
SMILES,GPR151 activ,FBW7 activator,TEAD-YAP block,MITF inh,GPR151 conf act,GPR119 counter
Nc1cc(NCCNCCO)ccc1[N+](=O)[O-],0,0,0,0,-,-
CC(C)(C)c1ccc(C(=O)On2c(-c3ccccc3F)nc3ccccc3c2=O)cc1,5.9,0,0,0,0,0
O=C(COC(=O)c1ccc(F)c(S(=O)(=O)N2CCOCC2)c1)c1ccccc1,6.1,0,0,0,0,0
CCOC(=O)c1c(NC(=O)/C=C/c2ccc(C)o2)sc(C)c1C,9.8,0,0,0,0,0
COc1ccc2ccccc2c1/C=C1\SC(=S)NC1=O,0,0,0,0,-,-
O=C(CCSc1ccccc1)Nc1nc2ccccc2s1,5.0,0,0,0,0,0
COc1cccc(CN2CCN(c3ncccn3)CC2)c1,0,0,0,0,-,-
CCCCNC(=O)CSc1nc2ccc(NC(=O)c3cccc4ccccc34)cc2s1,0,0,0,0,-,-
CC(=O)c1ccc(OCCCN2CCN(C)CC2)cc1,0,0,0,0,-,-
Cc1cc(C)c2nc(N(CCn3cccn3)C(=O)C3CC3)sc2c1,6.1,0,0,0,0,0
Cc1cccc(/C(N)=N/OC(=O)c2ccc(I)cc2)c1,0,0,0,0,-,-
CC1CCc2c(sc3ncn(-n4cccc4)c(=O)c23)C1 (stereo not drawn),0,0,0,0,-,-
Cn1cc(CCC(=O)NC2CCN(Cc3ccccc3)CC2)c2ccccc21,5.9,0,0,0,0,0
CCS(=O)(=O)n1nc(-c2ccccc2)nc1NCc1ccco1,12,0,0,0,0,0
Cc1ccc(C2CC(=O)Nc3ccc4ccccc4c32)cc1 (stereo not drawn),0,0,0,0,-,-
Cc1cc(C)c(NC(=O)CSc2nc(C)cc(=O)[nH]2)c([N+](=O)[O-])c1,8.2,0,0,0,0,0
CCC(C)NC(=O)c1cc(=O)[nH]c2ccc(Br)cc12 (stereo not drawn),8.8,0,0,0,0,33
COc1cccc(C(=O)Nc2cc(C)on2)c1,0,0,0,0,-,-
COc1cc(C)cc(CN2CCN(Cc3ccc4c(c3)OCO4)CC2)c1O,5.3,0,0,0,0,0
Cc1cccc2c1NC(=O)/C2=C\C(=O)c1cccs1,6.6,0,0,0,0,0
CCCCC[C@@H](O)/C=C/[C@H]1[C@H](O)CC(=O)[C@@H]1CCCCCCC(=O)O,7.2,-,-,0,0,0
Nc1nc(SCC(=O)Nc2ccccc2Sc2ccc(Cl)cc2)n[nH]1,0,0,0,0,-,-
OCCN1CCN(C2CCN(Cc3cccc4ccccc34)CC2)CC1,7.6,0,0,0,0,0
O=C(COc1ccccc1-c1ccccc1)NNC(=O)COc1ccccc1[N+](=O)[O-],7.1,0,0,0,0,0
NC(=O)Nc1ccc(C(=O)OCC(=O)Nc2ccc(Cl)c(Cl)c2)cc1,0,0,0,0,-,-
SMILES,GPR151 activ,FBW7 activator,TEAD-YAP block,MITF inh,GPR151 conf act,GPR119 counter
COc1ccc(Br)cc1C(=O)Nc1cc(Cl)ccc1C(=O)O,8.4,0,0,0,0,0
COc1ccccc1N1CC(C(=O)Nc2nnc(SC3CCCC3)s2)CC1=O (stereo not drawn),6.2,0,0,0,0,0
O=C(Nc1nc(-c2ccccc2)cs1)c1ccccc1[N+](=O)[O-],0,0,0,0,-,-
Oc1ccc(CCNc2nc(Cl)nc3c2ncn3C2CCCCC2)cc1,0,0,0,0,-,-
CCOC(=O)C1(CCc2ccccc2)CCN(C(=O)CSc2ncccn2)CC1,5.6,0,0,0,0,0
C/C(=N\NC(=O)CSCc1ccc(Cl)cc1)c1cc(O)ccc1O,0,0,0,0,-,-
CN=C1S/C(=C\c2cc(Cl)cc(Cl)c2OC)C(=O)N1C,0,0,0,0,-,-
CCCn1c(N2CCN(CC(=O)Nc3ccc(Cl)cc3)CC2)nc2ccccc21,0,0,0,0,-,-
O=C1C(=O)N(CC(O)CN2C(=O)C(=O)c3ccccc32)c2ccccc21,0,0,0,0,-,-
COc1ccc(OC)c(-c2c3cc(O)c(=O)cc-3oc3cc(O)c(O)cc23)c1,5.0,0,0,106.9,0,0
CCOc1cccc2sc(N(CCN(C)C)C(=O)c3cc(Cl)ccc3[N+](=O)[O-])nc12,7.1,0,0,0,0,0
O=C(NCc1cccs1)Nc1ccccc1Cl,6.2,0,0,0,0,0
CSc1ncc(CN2CCCC(N3CCN(c4ccccc4)CC3)C2)cn1 (stereo not drawn),8.8,0,0,0,0,0
CCOC(=O)C1=C(C)Nc2nc(SC)nn2C1c1ccc(OC)cc1 (stereo not drawn),0,0,0,0,-,-
COc1ccc(S(=O)(=O)n2nnc3ccccc32)c(C)c1,0,0,0,0,-,-
O=C(CCC(=O)c1ccc(Oc2ccccc2)cc1)Nc1cccnc1,6.8,0,0,0,0,0
CCOc1ccc(-c2nnn(CC(=O)NCCc3ccccc3)n2)cc1OCC,0,0,0,0,-,-
C/C(=N\NC(=O)c1cccc(Cl)c1)C1CC1,8.9,0,0,0,0,0
COc1ccc(Cl)cc1S(=O)(=O)N1CCCC(C(=O)NCC(N)=O)C1 (stereo not drawn),7.4,0,0,0,0,0
O=C(O)CCCN1C(=O)/C(=C\c2ccccc2)SC1=S,0,0,0,0,-,-
Cc1ccc(N/C(N)=N/c2nc(C)cc(C)n2)cc1,0,0,0,0,-,-
O=C(Cn1cc2c(n1)CCCC2)N1CCCCC1,0,0,0,0,-,-
O=C(CN1C(=O)C2C3C=CC(C3)C2C1=O)N1CCN(c2ccccc2)CC1 (stereo not drawn),5.5,0,0,0,0,0
Cc1ccnc(SCc2cc(=O)c(OC(=O)c3cc(Cl)ccc3[N+](=O)[O-])co2)n1,14,0,0,0,0,0
CCc1c(C)sc(NC(=S)Nc2cnccn2)c1C(=O)OC,5.9,0,0,0,0,0
SMILES,GPR151 activ,FBW7 activator,TEAD-YAP block,MITF inh,GPR151 conf act,GPR119 counter
CCOC(=O)c1ccoc1CN1CCN(c2cccc(C)c2C)CC1,0,0,0,0,-,-
Cc1cccc2cc(-c3nc4ccccc4[nH]3)c(=O)oc12,0,0,0,0,-,-
NC(=O)c1ccccc1NC(=O)CCn1c(=S)oc2ccccc21,7.8,0,0,0,0,0
Cc1ccc(S(=O)(=O)Oc2ccccc2/C=N/N=C(N)N)cc1,0,0,0,0,-,-
C(=N\Nc1cccc2cccnc12)/c1ccccn1,0,0,0,0,-,-
COc1ccc(C)cc1-n1cnc2cc(C(=O)O)ccc21,7.7,0,0,0,0,0
COc1cccc(CNC(=O)CN(C)c2nnc(N3CCCC3=O)s2)c1OC,5.3,0,0,0,0,0
COc1cccc(Cn2ccn(Cc3ccccc3)c(=O)c2=O)c1,0,0,0,0,-,-
C=CCc1cccc(/C=N/NC(=O)c2ccccc2OC)c1O,0,0,0,0,-,-
COc1cccc(NC(=O)NC2(C(=O)NCc3ccco3)CCCCC2)c1,0,0,0,0,-,-
